The panel holds about 79,000 compounds, 15% with a hit somewhere; the sample as a whole holds those more often. No stated cut-off is given here; in the data, active means growth inhibition above about 70%; inactive means the rest.
Columns and labels:
[1] = NCI Yeast Anticancer Drug Screen. Data for the rad50 strain (AID 155);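 further: 0% = growth of vehicle-only cultures of the same strain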; conditions: S. cerevisiae rad50 strain growth inhibition; at 50.0 µM; stronger effect = higher value
Outline: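 Genetically altered yeast (DNA repair pathway); compound treatment; growth inhibition vs vehicle ctrl.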

[2] = NCI Yeast Anticancer Drug Screen. Data for the mec2-1 strain (AID 157); conditions: S. cerevisiae mec2-1 strain, at 50.0 µM, stronger effect = higher value
Outline: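 Test agents were screened against the mec2-1 yeast strain, with defined DNA repair or cell cycle alteration. Growth was scored as inhibition against vehicle-only controls.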

[3] = NCI Yeast Anticancer Drug Screen. Data for the sgs1 mgt1 strain (AID 161);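 further: 0% = growth of cultures given vehicle only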; conditions: S. cerevisiae sgs1 mgt1 strain, at 50.0 µM, stronger effect = higher value
Outline: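 Inhibition of yeast growth, normalised to vehicle-treated controls, is reported for a strain bearing genetic alterations in DNA damage repair.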

[4] = NCI Yeast Anticancer Drug Screen. Data for the cln2 rad14 strain (AID 165);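 further: 0% = growth equal to vehicle treated cultures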; conditions: S. cerevisiae cln2 rad14 strain, at 50.0 µM, stronger effect = higher value
Outline: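 Growth of compound-exposed yeast (cln2 rad14 genotype) measured and expressed as inhibition relative to vehicle.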

[5] = NCI Yeast Anticancer Drug Screen. Data for the bub3 strain (AID 167); conditions: S. cerevisiae bub3 mutant strain, at 50.0 µM, stronger effect = higher value
Outline: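 Yeast carrying a defined mutation is treated with each compound, and growth is compared with that of vehicle-exposed cells to give inhibition.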

[6] = NCI Yeast Anticancer Drug Screen. Data for the mlh1 rad18 strain (AID 175); conditions: S. cerevisiae mlh1 rad18 strain growth inhibition; at 50.0 µM; stronger effect = higher value
Outline: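 In this whole-cell yeast screen, a strain with altered DNA damage repair is challenged with compound, and its growth is measured against matched vehicle-treated controls.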

Measured: growth inhibition

COc1ccc(C(=O)/C=C/c2ccc(OCCCCCCCCCCOc3ccc(/C=C/C(=O)c4ccc(OC)cc4)cc3)cc2)cc1
inactive: [1] -14.2% | [2] -14.8% | [3] -17% | [4] -15.2% | [5] -30.4% | [6] -17.4%

Cc1ncn(-c2ccccc2)c(=O)c1N=Cc1ccccc1
inactive: [1] -13.7% | [2] -17.1% | [3] -32.2% | [4] -8.85% | [5] -19.7% | [6] -10.3%

CSc1cc(=O)[nH]c(=O)[nH]1
inactive: [1] 16.9% | [2] 3.1% | [3] 4.2% | [4] 22.4% | [5] 3.8% | [6] 10.8%

NNC(=O)COCC(=O)NN
inactive: [1] -17.5% | [2] -27.2% | [3] -24.5% | [4] -9.1% | [5] -15.2% | [6] -25.1%

COC(=O)CC[N+]1=CCC(c2ccccc2)(c2ccccc2)O1
inactive: [1] -9.55% | [2] -24.9% | [3] -20.8% | [4] 5.8% | [5] -15.9% | [6] -7.65%

S=c1[nH]nc(SCc2ccc(Cl)cc2Cl)c2[nH]cnc12
inactive: [1] -2.15% | [2] 1.4% | [3] 11.4% | [4] -32.4% | [5] -0.5% | [6] -6%

O=C1C=CC2(CCC23C=CC(=O)O3)O1 (stereo not given)
inactive: [1] 13% | [2] 1.95% | [3] 11% | [4] 4.2% | [5] 12.2% | [6] 20.1%

COC(=O)C1(C(C(=O)c2ccccc2)c2ccccc2)NC(=S)NC(=O)C1C#N (stereo not given)
inactive: [1] -14.4% | [2] 10.2% | [3] -19.9% | [4] 6.25% | [5] -15.4% | [6] -9.7%

N#CC1CNC(N)NC1N (stereo not given)
inactive: [1] -0.1% | [2] 4.8% | [3] -8.05% | [4] -7.95% | [5] 7.35% | [6] 1.65%

O=C1c2cccc3c([N+](=O)[O-])ccc(c23)C(=O)N1CCc1ccccn1
inactive: [1] 24.9% | [2] 19.2% | [3] 45.5% | [4] 1.95% | [5] 17.9% | [6] 26.6%

CNc1ccc(C(=O)NC(CCC(=O)O)C(=O)O)cc1I (stereo not given)
inactive: [1] 36.6% | [2] -6.2% | [3] -4.1% | [4] 0.15% | [5] 5.5% | [6] 10.3%

C=C(CCCC(C)OC(C)OCC)[Si](C)(C)C (stereo not given)
inactive: [1] -26.2% | [2] -52% | [3] -20.6% | [4] -7.15% | [5] -23.6% | [6] -37.9%

CCC1(CC)OC(=O)C(=O)N1N(C)C
inactive: [1] -16.9% | [2] -0.8% | [3] -13.9% | [4] -15.2% | [5] -10.9% | [6] -13.7%

COc1cc(OC)c([N+](=O)[O-])cc1/C=C/C(=O)O
inactive: [1] -5.25% | [2] -3.35% | [3] 8% | [4] 6.15% | [5] 9.95% | [6] 4.05%

Cc1cc(N(CCC#N)S(=O)(=O)c2ccccc2)ccc1C=Nc1ccc(C(=O)O)cc1
inactive: [1] -12.2% | [2] -8.35% | [3] -6.15% | [4] -3.8% | [5] 1.85% | [6] -6.85%

O=C1CC2CCCCC2CC1c1ccccc1 (stereo not given)
inactive: [1] 6.35% | [2] -0.4% | [3] -4.55% | [4] -22.6% | [5] -22.5% | [6] -12.2%

Cn1c(=O)c2c(ncn2CCCCn2ccnc2[N+](=O)[O-])n(C)c1=O
inactive: [1] -30.1% | [2] -3.95% | [3] -14.9% | [4] 7.3% | [5] -1.25% | [6] -5.35%

CCOC(=O)C1CCc2ccccc2C1=O (stereo not given)
inactive: [1] -2.95% | [2] -12.3% | [3] 5.85% | [4] -3.35% | [5] 14.6% | [6] -4.95%

CNc1ccccc1C(=O)N/N=C\c1ccc(Cl)cc1Cl
inactive: [1] -7.75% | [2] -4.9% | [3] -1.3% | [4] -2.85% | [5] -10.1% | [6] -5.15%

CN1C2CC(=O)CC1[C@@H]1OC(c3ccccc3)O[C@H]21 (stereo not given in full)
inactive: [1] 6.65% | [2] -3.25% | [3] -15.4% | [4] 27.9% | [5] 17.6% | [6] 19.5%

C/C(=C\CC1C(=O)N(c2ccccc2)N(c2ccccc2)C1=O)CO
inactive: [1] -10.9% | [2] -32.2% | [3] -29.9% | [4] -18.2% | [5] -28.6% | [6] -11.9%

O=C(O)C(=N\Nc1ccccc1)/C(=N\Nc1ccccc1)C(=O)O
inactive: [1] 30.7% | [2] -6.25% | [3] 33.9% | [4] 21.8% | [5] 24.2% | [6] 7.3%

COc1cc2c3c(c1)[nH]c(=S)n3C(=O)C(C)S2 (stereo not given)
inactive: [1] -15.9% | [2] -34.6% | [3] -4.9% | [4] -6% | [5] -3.85% | [6] -25.6%

Cc1cc(=O)[nH]c2ccc(-c3ccc4[nH]c(=O)cc(C)c4c3)cc12
inactive: [1] 21.4% | [2] -17.2% | [3] 31.3% | [4] 5.15% | [5] 23.1% | [6] 18%

CCN(CC)Cc1cc(N=Nc2cccc3ccccc23)c2ccccc2c1O
inactive: [1] 31.6% | [2] 11.4% | [3] 30.1% | [4] 24.9% | [5] -3.15% | [6] 35.7%

O=c1[nH]c(=S)[nH]c2ncn(C3OC(CO)C(O)C3O)c12 (stereo not given)
inactive: [1] -13.4% | [2] -3.85% | [3] -8.15% | [4] -9.6% | [5] 5.65% | [6] -0.6%

S=C(CC(=S)N1CCOCC1)N1CCOCC1
inactive: [1] -15.1% | [2] -1.5% | [3] -10.5% | [4] -14.7% | [5] -11.7% | [6] -1.75%

Nc1cc2[nH]c(=O)c3cc([N+](=O)[O-])ccc3c2cc1Cl
inactive: [1] 63.1% | [2] 1.3% | [3] 12.3% | [4] 4.8% | [5] -11.6% | [6] 32.2%

N#CCN(CCc1ccccc1)CCc1ccccc1
inactive: [1] 8.35% | [2] -9.95% | [3] 13.2% | [4] -17.6% | [5] -0.35% | [6] 34.1%

CCc1ccccc1NC(=O)C1=C(C)NC(C)=C(C(=O)Nc2ccccc2CC)C1c1ccc2c(c1)OCO2
inactive: [1] -9.35% | [2] 3.6% | [3] -2.4% | [4] -7.8% | [5] -0.75% | [6] -4%

CCC1(C)C(=O)NC(=O)N1C(C)=O (stereo not given)
inactive: [1] -5.1% | [2] -21.4% | [3] -3.85% | [4] -44.2% | [5] -12.3% | [6] -7.55%

CC1(C)OC(=C(C#N)C#N)C(C#N)=C1/C=C/c1ccncc1
inactive: [1] 25.7% | [2] 29.4% | [3] 19.8% | [4] 18.2% | [5] 31.5% | [6] -2.45%

COC(=O)C1(C(C)C(=O)c2ccc(Cl)cc2)NC(=S)NC(=O)C1C#N (stereo not given)
inactive: [1] 0.4% | [2] 6.05% | [3] -24.9% | [4] -0.8% | [5] -8.5% | [6] 12.7%

COc1ccc2nc(NCN3C(=O)c4ccccc4C3=O)sc2c1
inactive: [1] 5.05% | [2] -4.05% | [3] -19.1% | [4] 26.9% | [5] 9.9% | [6] -5.5%

CC(C)NC(=O)C1C2CCC(C2)C1C(=O)NC(C)C (stereo not given)
inactive: [1] 3.55% | [2] -1% | [3] 2.35% | [4] -28.4% | [5] -0.3% | [6] -7.25%

— PubChem BioAssay (NCI)
